Results taken from PubChem BioAssay.
Active and inactive are the calls of the source.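 Rule for the calls, unless noted: active = compound that reduces growth-factor-driven endothelial tube area in a mixed cell culture, no cutoff stated; inactive = the rest.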

Tests used:
[1] = stimulators of nuclear beta-catenin in C2C12, primary screen, imaging, WNT3A-conditioned medium, mouse C2C12, NPC library (AID 1117326; in the data active = nuclear beta-catenin stimulation mostly above about 4.2%, no sharp cut-off; inactive = mostly below about 10%; note: reference of the scale not given here); conditions: stronger effect = higher value
[2] = stimulators of insulin release from INS-1E, primary screen, cell-based, 5 mM glucose, NPC library (AID 1117329;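 active = compound raises insulin release from rat beta cells at 5 mM glucose, no numeric limit stated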; note: reference of the scale not given here); conditions: rat INS-1E insulin secretion, at 10 µM, stronger effect = higher value
[3] = growth inhibition of GSK3B-pretreated HCT116 cells – cell-based, CellTiter-Glo, 0.2 to 20 µM (AID 1117336;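 active = compounds lowering colon cancer cell viability after pretreatment blocking the GSK3B kinase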); conditions: HCT116 viability after GSK3B inhibitor, at 20 µM, stronger effect = higher value
[4] = inhibition of endothelial tube formation, primary screen, imaging, VEGF stimulated, CD31 staining, tube area, NPC library (AID 1117340); conditions: VEGF-stimulated ADSC/ECFC co-culture, at 10 µM, stronger effect = higher value
[5] = glucagon-like peptide 1 release enhancers, primary assay, NCI-H716 cell line, NPC library (AID 1117341;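 active = compound raises GLP1 secretion from the human gut endocrine cells, with no numeric limit stated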; note: reference of the scale not given here); conditions: NCI-H716 cells, at 10 µM, stronger effect = higher value
[6] = HCT116 colon cancer cell growth inhibition, primary screen, CellTiter-Glo luminescence, NPC library (AID 1117342;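 active = compounds that lower survival of HCT116 colon cancer cells in the luminescence readout, no numeric limit stated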); conditions: at 20 µM (top of the series)
[7] = CellTiter-Glo luminescent readout of SW480 viability loss, NPC library primary (AID 1117343;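 active = compounds that lower viability of the colon cancer cells in the luminescence readout, with no numeric limit stated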); conditions: CellTiter-Glo luminescence; at 20 µM (top of the series)
[8] = decreased DLD-1 cellular survival, CellTiter-Glo luminescent readout, NPC compound collection, primary HTS (AID 1117346;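 active = compounds that lower survival of DLD-1 colon cancer cells in the luminescence readout, no cutoff given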); conditions: DLD-1 viability, CellTiter-Glo luminescence; at 20 µM (top of the series)

Cc1ccc2c(Br)cc(Br)c(O)c2n1
5.5%: nuclear beta-catenin stimulation ([1]; stimulation, at 2 µM)
active: nuclear beta-catenin stimulation ([1]; at 10 µM) 43% | viability decrease [3] 91% | tube area decrease [4] 106% | inhibition of viability [6] 79.2% | viability decrease (inhibition) [7] 90.3% | viability decrease (inhibition) [8] 93.3%
inactive: insulin secretion stimulation [2] 2.4% | GLP1 secretion stimulation [5] -1.3%

CC(=O)c1ccc(O)c(C(N)=O)c1
-1.6%: nuclear beta-catenin stimulation ([1]; stimulation, at 2 µM)
inactive: nuclear beta-catenin stimulation ([1]; at 10 µM) 0.2% | insulin secretion stimulation [2] 0.6% | viability decrease [3] 20.8% | tube area decrease [4] -0.3% | GLP1 secretion stimulation [5] 1.6% | inhibition of viability [6] 0.1% | viability decrease (inhibition) [7] -10.5% | viability decrease (inhibition) [8] 6.9%

OCC=Cc1ccccc1
-1%: nuclear beta-catenin stimulation ([1]; stimulation, at 2 µM)
inactive: nuclear beta-catenin stimulation ([1]; at 10 µM) -2.6% | insulin secretion stimulation [2] 9.1% | viability decrease [3] -8.2% | tube area decrease [4] 0.4% | GLP1 secretion stimulation [5] -1.9% | inhibition of viability [6] -0.4% | viability decrease (inhibition) [7] -0.8% | viability decrease (inhibition) [8] -7.9%

CC1(C)S[C@@H]2[C@H](NC(=O)Cc3ccccc3)C(=O)N2[C@H]1C(=O)O (tested in a mixture with another compound)
-0.3%: nuclear beta-catenin stimulation ([1]; stimulation, at 2 µM)
inactive: nuclear beta-catenin stimulation ([1]; at 10 µM) 0.8% | insulin secretion stimulation [2] -0.8% | viability decrease [3] -4.9% | tube area decrease [4] -6.3% | GLP1 secretion stimulation [5] -3.4% | inhibition of viability [6] -7.93% | viability decrease (inhibition) [7] -25.3% | viability decrease (inhibition) [8] -12.1%

O=C(O)c1ccccc1NCCc1ccccc1
inactive: nuclear beta-catenin stimulation ([1]; at 10 µM) 1.2% | insulin secretion stimulation [2] 0.15% | viability decrease [3] 42.9% | tube area decrease [4] 22.2% | GLP1 secretion stimulation [5] 1.4% | inhibition of viability [6] 26.7% | viability decrease (inhibition) [8] -1.8%
active: viability decrease (inhibition) [7] 50.6%
2.5%: nuclear beta-catenin stimulation ([1]; stimulation, at 2 µM)

NCC(=O)O
4%: nuclear beta-catenin stimulation ([1]; stimulation, at 2 µM)
inactive: nuclear beta-catenin stimulation ([1]; at 10 µM) 2.3% | insulin secretion stimulation [2] -2.4% | viability decrease [3] 1.6% | tube area decrease [4] -10.9% | GLP1 secretion stimulation [5] 1.3% | inhibition of viability [6] -28% | viability decrease (inhibition) [7] -6.3% | viability decrease (inhibition) [8] 7.4%

CN1CCN(N)CC1
0.7%: nuclear beta-catenin stimulation ([1]; stimulation, at 2 µM)
inactive: nuclear beta-catenin stimulation ([1]; at 10 µM) 1.1% | insulin secretion stimulation [2] 1.5% | viability decrease [3] -1.2% | tube area decrease [4] -7.3% | GLP1 secretion stimulation [5] 0.5% | inhibition of viability [6] 0.1% | viability decrease (inhibition) [7] -13.8% | viability decrease (inhibition) [8] 10.2%

CC(=O)SC[C@@H](Cc1ccccc1)C(=O)NCC(=O)OCc1ccccc1
0.5%: nuclear beta-catenin stimulation ([1]; stimulation, at 2 µM)
inactive: nuclear beta-catenin stimulation ([1]; at 10 µM) -0.9% | insulin secretion stimulation [2] -1.4% | viability decrease [3] -9.8% | tube area decrease [4] 18.9% | GLP1 secretion stimulation [5] -4.5% | inhibition of viability [6] -2% | viability decrease (inhibition) [8] -5.9%
active: viability decrease (inhibition) [7] -6.1%

CNC(=O)CN(CCN(CCN(CC(=O)[O-])CC(=O)NC)CC(=O)[O-])CC(=O)[O-].O.[Gd+3]
-0.1%: nuclear beta-catenin stimulation ([1]; stimulation, at 2 µM)
inactive: nuclear beta-catenin stimulation ([1]; at 10 µM) 1.4% | insulin secretion stimulation [2] 0.2% | viability decrease [3] 38.3% | tube area decrease [4] 18.9% | GLP1 secretion stimulation [5] -4.4% | inhibition of viability [6] 25.4% | viability decrease (inhibition) [7] 30.9% | viability decrease (inhibition) [8] 3.8%

O=C(Nc1ccc(Cl)c(Cl)c1)C1CC1
inactive: nuclear beta-catenin stimulation ([1]; at 10 µM) 0.1% | insulin secretion stimulation [2] 2.2% | viability decrease [3] 25.6% | tube area decrease [4] 24.7% | GLP1 secretion stimulation [5] -0.1% | inhibition of viability [6] 43.4% | viability decrease (inhibition) [7] 25.2% | viability decrease (inhibition) [8] 9.7%
0.9%: nuclear beta-catenin stimulation ([1]; stimulation, at 2 µM)

CC1CCCCN1CCCOC(=O)c1ccc(OC2CCCCC2)cc1 (centres undefined)
4.4%: nuclear beta-catenin stimulation ([1]; stimulation, at 2 µM)
active: inhibition of viability [6] 83.6% | viability decrease (inhibition) [7] 111% | viability decrease (inhibition) [8] 94.7%
inactive: nuclear beta-catenin stimulation ([1]; at 10 µM) 14.4% | insulin secretion stimulation [2] 12.4% | viability decrease [3] 21.7% | tube area decrease [4] -14.7% | GLP1 secretion stimulation [5] 5.9%

O=C(O)Cc1csc(-c2ccc(Cl)cc2)n1
inactive: nuclear beta-catenin stimulation ([1]; at 10 µM) -0.7% | insulin secretion stimulation [2] 0.4% | viability decrease [3] -4.4% | tube area decrease [4] 0.8% | GLP1 secretion stimulation [5] -2.9% | inhibition of viability [6] -9.9% | viability decrease (inhibition) [7] -3.2% | viability decrease (inhibition) [8] -11%
-0.2%: nuclear beta-catenin stimulation ([1]; stimulation, at 2 µM)

COC(=O)/C=C\C(=O)OC
inactive: nuclear beta-catenin stimulation ([1]; at 10 µM) 3.8% | insulin secretion stimulation [2] 2.95% | viability decrease [3] 8.3% | tube area decrease [4] 10.6% | GLP1 secretion stimulation [5] -1.8% | inhibition of viability [6] -5.7% | viability decrease (inhibition) [7] 5.9% | viability decrease (inhibition) [8] -5.6%
9%: nuclear beta-catenin stimulation ([1]; stimulation, at 2 µM)

COC(=O)c1cc(Cl)ccc1OC
inactive: nuclear beta-catenin stimulation ([1]; at 10 µM) -0.1% | insulin secretion stimulation [2] 1.5% | viability decrease [3] 1.2% | tube area decrease [4] -13.8% | GLP1 secretion stimulation [5] 2.6% | inhibition of viability [6] 8.2% | viability decrease (inhibition) [7] -4.7% | viability decrease (inhibition) [8] 0.3%
-1.6%: nuclear beta-catenin stimulation ([1]; stimulation, at 2 µM)

CO[C@@H]1[C@@H](O[C@@H]2O[C@H](C)[C@@H](O[C@H]3C[C@@](C)(O)[C@@H](O)[C@H](C)O3)[C@H](N(C)C)[C@H]2O)[C@@H](CC=O)C[C@@H](C)[C@@H](O[C@@H]2CC[C@H](N(C)C)[C@@H](C)O2)/C=C/C=C/C[C@@H](C)OC(=O)C[C@H]1OC(C)=O
-1.2%: nuclear beta-catenin stimulation ([1]; stimulation, at 2 µM)
inactive: nuclear beta-catenin stimulation ([1]; at 10 µM) -0.1% | insulin secretion stimulation [2] 3.3% | viability decrease [3] 0.2% | tube area decrease [4] 3% | GLP1 secretion stimulation [5] 9.9% | inhibition of viability [6] 23.2% | viability decrease (inhibition) [8] 18.7%
active: viability decrease (inhibition) [7] 59.8%

c1ccc(C(O[C@H]2CCCN(CCc3ccc4c(c3)OCO4)C2)c2ccccc2)cc1
1.5%: nuclear beta-catenin stimulation ([1]; stimulation, at 2 µM)
active: viability decrease [3] 100% | inhibition of viability [6] 96.3% | viability decrease (inhibition) [7] 101% | viability decrease (inhibition) [8] 90.1%
inactive: nuclear beta-catenin stimulation ([1]; at 10 µM) 0.9% | insulin secretion stimulation [2] 5.45% | tube area decrease [4] -6.8% | GLP1 secretion stimulation [5] 0.6%
